Some test systems named below: HCT-15 colon; HT29 colon; SNB-75 CNS; SNB-19 CNS; U251 CNS; PC-3 prostate; SK-MEL-5 melanoma; UACC-62 melanoma; LOX IMVI melanoma; SK-MEL-28 melanoma.
Experiment in all cases: NCI-60 one-dose screen, 48 h (100 = growth as untreated, 0 = no growth, -100 = all killed)
What all share (conditions): 10 µM unless noted

Among the data in PubChem BioAssay (NCI) are growth values, retold here.

About 83,000 compounds went through this panel and 20% of them were active in at least one assay; those are over-represented in the sample as a whole.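 Compound tested at a single concentration for 48 hours in 96-well plates; a percent growth value below 10 was scored as active.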 Values without a mark were called inactive. Calls of active or inactive are those of the source.

With `O/N=C1\c2ccccc2-c2ccc(Br)cc21`, the growth with HCT-15 colon is 102%; in the experiment with HT29 colon it was 101%; with SNB-75 CNS, 107%; in the experiment on SNB-19 CNS it was 104%; in the experiment with U251 CNS it was 104%; with PC-3 prostate, 101%. Moreover, the growth is 104% in the experiment on SK-MEL-5 melanoma, 105% in the experiment with UACC-62 melanoma, 105% in the experiment on LOX IMVI melanoma and 118% in the experiment on SK-MEL-28 melanoma.

On to `O=C(CC(=O)c1cccc(Cl)c1)c1cccc(Cl)c1`, for which the growth in the experiment on HCT-15 colon was 25.9%; with HT29 colon, 34.7%; in the experiment with SNB-75 CNS it was 75.3%; in the experiment on SNB-19 CNS, 31.3%; with U251 CNS it was 16.7%; in the experiment with PC-3 prostate, 33.3%. In addition, the growth with SK-MEL-5 melanoma is 36.8%; in the experiment with UACC-62 melanoma it was 27.2%; in the experiment with LOX IMVI melanoma it was 33.2%; in the experiment with SK-MEL-28 melanoma it was 56%.

Turning to `CC(=O)CC(c1ccc([N+](=O)[O-])cc1)c1c(O)c2ccccc2oc1=O` (stereo not given), the growth was 110% in the experiment with HCT-15 colon; 106% in the experiment with HT29 colon; 81.7% in the experiment on SNB-75 CNS; 109% with SNB-19 CNS; 104% with U251 CNS; 92% with PC-3 prostate. The growth in the experiment with SK-MEL-5 melanoma is 91.9%; with UACC-62 melanoma it was 100%; in the experiment with LOX IMVI melanoma it was 101%; in the experiment with SK-MEL-28 melanoma, 113%.

`O=C(CC(=O)c1ccccc1F)Nc1ccc([N+](=O)[O-])cc1`: the growth was 87.8% in the experiment with HCT-15 colon; 91.8% in the experiment on HT29 colon; 79.1% in the experiment with SNB-75 CNS; 96.9% in the experiment on SNB-19 CNS; 94.7% in the experiment on U251 CNS; 98.3% in the experiment with PC-3 prostate. In addition, the growth is 86.4% in the experiment with SK-MEL-5 melanoma, 80.1% in the experiment with UACC-62 melanoma, 99.7% with LOX IMVI melanoma and 100% in the experiment with SK-MEL-28 melanoma.

For the compound `CCC(=O)NC1=C(Cl)C(=O)C(NC(=O)CC)=C(Cl)C1=O`, the growth with HCT-15 colon was 101%; in the experiment on HT29 colon it was 106%; in the experiment with SNB-75 CNS, 107%; in the experiment with SNB-19 CNS, 115%; in the experiment with U251 CNS, 92.8%; in the experiment on PC-3 prostate it was 91.4%. The growth with SK-MEL-5 melanoma was 96.3%; with UACC-62 melanoma, 102%; in the experiment with LOX IMVI melanoma it was 66.6%; in the experiment on SK-MEL-28 melanoma it was -1.93% (active).

As for `CCOC(=O)N1C2CCC(C2)N1C(=O)OCC`, the growth was 106% in the experiment on HCT-15 colon; 107% in the experiment with HT29 colon; 71.6% in the experiment on SNB-75 CNS; 100% in the experiment with SNB-19 CNS; 99.1% in the experiment on U251 CNS; 105% in the experiment with PC-3 prostate. Moreover, the growth was 104% in the experiment with SK-MEL-5 melanoma, 98.2% with UACC-62 melanoma, 99.7% with LOX IMVI melanoma and 97.4% in the experiment on SK-MEL-28 melanoma.

For `CCNCCCn1c2c(c3ccc(Cl)cc3c1=O)C(=O)c1cc(OC)cnc1-2`, the growth is -58.2% (active) in the experiment with HCT-15 colon; -76.3% (active) in the experiment on HT29 colon; 19.4% in the experiment with SNB-75 CNS; 28.8% with SNB-19 CNS; -93.8% (active) with U251 CNS; 40% in the experiment on PC-3 prostate. Besides, the growth was 18.3% with SK-MEL-5 melanoma, 14.4% in the experiment on UACC-62 melanoma, -71.1% (active) in the experiment on LOX IMVI melanoma and 70.5% in the experiment with SK-MEL-28 melanoma.

Take `CCCCCCCCCCCCNC(=O)N[C@H](C(=O)N[C@H]1/C=C/CCNC(=O)/C=C/[C@H](C)NC1=O)C(C)C`: the growth in the experiment on HCT-15 colon is 27.9%; in the experiment with HT29 colon it was 11.8%; in the experiment with SNB-75 CNS, -94.9% (active); with SNB-19 CNS, -25.8% (active); with U251 CNS, -95.3% (active); with PC-3 prostate it was -24% (active). Also, the growth in the experiment with SK-MEL-5 melanoma was -100% (active); in the experiment with UACC-62 melanoma, -88.8% (active); in the experiment on LOX IMVI melanoma, -89.2% (active); in the experiment with SK-MEL-28 melanoma, -70.2% (active).

Regarding `CS(=O)(=O)c1ccc(Cl)c([N+](=O)[O-])c1`, the growth is 99.4% in the experiment on HCT-15 colon; 94.7% with HT29 colon; 114% with SNB-75 CNS; 105% in the experiment with SNB-19 CNS; 109% in the experiment with U251 CNS; 77.8% in the experiment with PC-3 prostate. The growth is 106% in the experiment with SK-MEL-5 melanoma, 112% in the experiment with UACC-62 melanoma, 88.2% in the experiment on LOX IMVI melanoma and 127% with SK-MEL-28 melanoma.

Take `O=C(/C=C/c1ccc(F)cc1)N1CCN(C(=O)/C=C/c2ccc(C(F)(F)F)cc2)CC1`: the growth was 104% in the experiment with HCT-15 colon; 101% in the experiment with HT29 colon; 119% in the experiment on SNB-75 CNS; 103% with SNB-19 CNS; 107% with U251 CNS; 117% in the experiment with PC-3 prostate. In addition, the growth with SK-MEL-5 melanoma was 98.9%; in the experiment on UACC-62 melanoma, 96.6%; in the experiment on LOX IMVI melanoma, 111%; with SK-MEL-28 melanoma it was 106%.

`C=C(C)[C@@H]1CC[C@]2(C(=O)O)CC[C@]3(C)[C@H](CC[C@@H]4[C@@]5(C)C[C@@H](CC#Cc6ccc(C(C)=O)s6)[C@H](O)C(C)(C)[C@@H]5CC[C@]43C)[C@@H]12`: the growth is 33.4% in the experiment on HCT-15 colon; 34.5% in the experiment on HT29 colon; 71.1% in the experiment with SNB-75 CNS; 75.7% in the experiment on SNB-19 CNS; 32.3% in the experiment with U251 CNS; 26% with PC-3 prostate. Moreover, the growth was 43.3% in the experiment with SK-MEL-5 melanoma, 52.3% with UACC-62 melanoma, 65% with LOX IMVI melanoma and 76.5% in the experiment on SK-MEL-28 melanoma.

In the case of `CCOC(OCC)c1cnc2nc(NC(C)=O)[nH]c(=O)c2n1`, the growth with HCT-15 colon is 98.7%; in the experiment with HT29 colon, 90.6%; in the experiment on SNB-75 CNS, 91.5%; in the experiment with SNB-19 CNS it was 99.4%; in the experiment on U251 CNS it was 104%; in the experiment on PC-3 prostate, 106%. In addition, the growth in the experiment with SK-MEL-5 melanoma was 104%; with UACC-62 melanoma it was 102%; in the experiment with LOX IMVI melanoma, 100%; in the experiment on SK-MEL-28 melanoma, 105%.

Regarding `COC(=O)OC1C(O[C@H]2C[C@H]3[C@@H]4CC=C5C[C@@H](O)CC[C@]5(C)[C@H]4CC[C@]3(C)[C@H]2[C@H](C)C(=O)CCC(C)C)OCC(O)C1OC1OCC(O)C(O)C1OC(=O)c1ccc(OC)cc1` (stereo not given in full), the growth in the experiment with HCT-15 colon is -40.9% (active); in the experiment on HT29 colon it was 4.87% (active); in the experiment on SNB-75 CNS it was 0.635% (active); in the experiment with SNB-19 CNS it was 8.46% (active); in the experiment with U251 CNS, -18.5% (active); in the experiment on PC-3 prostate it was -18.8% (active). Also, the growth was -71.5% (active) in the experiment on SK-MEL-5 melanoma, -29% (active) in the experiment on UACC-62 melanoma, -38.7% (active) in the experiment on LOX IMVI melanoma and -55.3% (active) in the experiment with SK-MEL-28 melanoma.
